Screening results: PubChem, National Center for Advancing Translational Sciences (NCATS)
Sm TGR block: inhibitors of Schistosoma mansoni thioredoxin glutathione reductase. Q962Y6. purified TGR, DTNB reduction, TNB absorbance 405 nm. Potency, µM (doses to about 114 µM), for inactives: top-dose activity change, negative = inhibition, actives largely listed as inhibitors. 360,000 tested, 3% active; note: potency is the fitted concentration of half-maximal effect; nearly all actives have a fitted effect of over 60% in size
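Kinetic colorimetric format: TGR-catalysed, NADPH-driven DTNB reduction monitored via TNB absorbance. Enzyme dispensed at 20 nM; compound exposure 15 min at room temperature before reaction start.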
FMDV inh: antivirals against foot and mouth disease virus; FMDV antiviral cell-based qHTS; Potency, µM (highest dose often 57.9 µM), without a hit: at the highest dose activity change, negative = inhibition, usual class: inhibitors; 410,000 tested, 1.2% active; AID 1159524; calls by dose curve; tested in HEK293T cells; note: read-out not given here; potency is the fitted concentration of half-maximal effect; nearly all actives have a fitted effect of over 45% in size
HCV inhibitor: inhibitors of hepatitis C virus infection | 340,000 tested, 3.4% active | Huh7.5.1 HCVcc-Cre infection, luciferase reporter, 44 h | Potency, µM (highest dose often 41.8 µM), for the others: at the top dose activity change, negative = inhibition, usual class: inhibitors; note: potency is the fitted concentration of half-maximal effect
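After 44 h co-culture of compound, cells and HCVcc-Cre (~0.5 moi), substrate is added for 15 min at room temperature and luciferase measured over 15 sec. Cells were seeded at 1,000/well and pre-cultured 4 h.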
Vaccinia mCherry: vaccinia inhibition (mCherry reporter); Vaccinia virus mCherry reporter infection, fluorescence; Potency, µM (top dose mostly 36.5 µM), inactives show top-dose activity change, negative = inhibition, usual class: inhibitors; 310,000 tested, 0.63% active; calls by dose curve; tested in A549 cells; note: potency is the fitted concentration of half-maximal effect; nearly all actives have a fitted effect of over 35% in size
Vaccinia Venus: vaccinia inhibition (Venus reporter) | Vaccinia virus Venus reporter expression, fluorescence | Potency, µM (doses to about 36.5 µM), for the others: at the top dose activity change, negative = inhibition, actives largely listed as inhibitors | 330,000 tested, 0.46% active | AID 720580; calls by dose curve; tested in A549 cells; note: potency is the fitted concentration of half-maximal effect; nearly all actives have a fitted effect of over 30% in size
HCMV antiviral: human cytomegalovirus inhibition; HFF cells, HCMV-luciferase reporter, 72 h; stronger effect = lower value; activity change, negative = inhibition, % at 57.5 µM; 410,000 tested, 4.5% active; in the data active = activity change below about -60%; inconclusive = no clear call, values can overlap the other calls; inactive = above about -39%
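Two compound doses tested in HFFs infected with HCMV-luciferase, MOI 1 PFU/cell, 72 h at 37C. Lysate luminescence read with OneGlo; data normalized against buffer-only and 10uM Salinomycin inhibitor controls.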
The depositor's hits bear a star; i = inactive; u = inconclusive; x = no result shown; [ ] = dose if it differs, or a comment. Shown are actives, neighbours in structure and some others; about 9.3% of the full set was active somewhere. Unless noted, calls come from the whole dose curve; as a rule, active = well fitted curve in the direction sought with a large enough effect; inconclusive = small, poorly fitted or top-dose-only effect, or another doubt; inactive = no such curve, though single readings can be large; an effect the other way counts as inactive or inconclusive. % is set by controls: 0 for no effect and ±100 for the full control effect.

SMILES	Sm TGR block	FMDV inh	HCV inhibitor	Vaccinia mCherry	Vaccinia Venus	HCMV antiviral
CCOC(=O)c1sc2nc(CC(=O)OC)nc(N(C)CCc3ccccn3)c2c1C	4%	-10%	-16%	-3%	-7%	u
CC1CCN(C(=O)C2CCN(S(=O)(=O)c3cc(Cl)ccc3Cl)CC2)CC1	0%	-19%	0%	2%	-4%	-87*
COC(=O)[C@@]12OC[C@]34[C@H]([C@@H](O)[C@@H]1O)[C@@]1(C)C(=O)C(O[C@@H]5OC(CO)[C@@H](O)[C@@H](O)[C@@H]5O)=C[C@@H](C)[C@@H]1C[C@H]3OC(=O)[C@H](OC(=O)/C=C(\C)C(C)(C)OC(C)=O)[C@@H]24 (stereo partly specified)	u	0%	11µM*	8.9µM*	8.9µM*	x
COc1ccc(OC)c(S(=O)(=O)N2CCCc3ccccc32)c1	1%	8%	0%	x	-7%	-102*
CS(=O)(=O)N1N=C(c2ccco2)CC1c1ccc(Br)cc1 (stereo unspecified)	u	73%	15%	x	x	32
COc1ccc(NC(=O)C(C)(C)n2cc(NC(=O)c3ccc4ccccc4n3)cn2)cc1	x	x	x	x	x	67
CNS(=O)(=O)c1cc(NC(=O)c2cnc(SC)n2-c2ccccc2)ccc1C	2%	3%	0%	-17%	-14%	-7
O=C(/C=C/c1ccco1)Nc1nc(-c2ccc(F)c(F)c2)cs1	40µM*	35µM*	10µM*	x	x	x
CCOc1cc(NC(=S)NCCc2ccccc2)c(OCC)cc1NC(C)=O	-21%[57.1 µM]	12%	16%	-17%	-7%	12
CCCNC(=O)COC(=O)c1ccc(N2CCCC2)c([N+](=O)[O-])c1	0%	-17%	-8%	-13%	-15%	26
CCCCNC(=O)C1(C)CCC(=O)N1CCCn1ccnc1 (stereo unspecified)	x	-5%	x	i	4%	-71*
CC(=O)N1CCN(Cc2nc3cc(NC(=O)c4ccccc4Cl)ccc3n2C)CC1	x	-19%	-20%	-13%	-6%	-21
CC1CCN(c2nc(CN3CCCCC3)nc3scc(-c4ccccc4)c23)CC1	-2%	32µM*	u	-24%	-15%	u
COC(=O)c1ccc(NC(=S)NC2CC2)cc1	16µM*	21%	-14%	i	-16%	25
COc1ccc(N2CCN(CCCNS(=O)(=O)c3c(C)noc3/C=C/N(C)C)CC2)cc1	-16%	x	7.9µM*	x	x	x
COc1ccc(S(=O)(=O)Nc2ccccc2)cc1	x	52%	4%	-14%	-17%	2
CC1Cc2ccccc2N1C(=O)CSc1nc2c(c(=O)n(C)c(=O)n2C)n1Cc1ccccc1 (stereo unspecified)	10%	-12%	3.5µM*	-13%	-3%	-97*
Clc1ccc(CSc2nc(NCCc3ccccc3)c3ccccc3n2)cc1	5%	u	x	-20%	-30%	-11
Cc1ccc(S(=O)(=O)N2[C@@H](c3ccc(Cl)c(Cl)c3)C(C(=O)O)=C[C@H]2C(C)(C)C)cc1	x	-6%	-3%	i	-7%	x
COC(=O)c1cccc(-c2ccc(C(c3c(C)[nH][nH]c3=O)c3c(C)[nH][nH]c3=O)o2)c1	14µM*	u	-8%	1%	-3%	-13
CCN(CC(=O)Nc1c(F)cccc1F)C(=O)C1CCN(C(=O)c2ccc(F)cc2)CC1	4%	-6%	7%	-3%	-15%	7
CCc1noc(C)c1C(=O)Nc1ccc(C)c(S(=O)(=O)N2CCCCCC2)c1	3%	28µM*	13µM*	-8%	-21%	-38
O=C(NC(Cc1ccccc1)C(=O)O)/C(=C/c1ccccc1)NC(=O)c1ccc(Br)o1 (stereo unspecified)	-6%	34%	5%	-12%	-9%	-10
